Consider 63 compounds from PubChem BioAssay AID1159554 (Broad Institute, 2015).

Molecules are shown by their SMILES. Where “and” joins values, the source holds several entries; their conditions need not be identical. Equal entries are not always repeated. Screen size: about 94,000 compounds; about 2,100 (2.2%) were called active. Many of the other results were omitted from the sample, so actives are more common in it than they were. Values without a mark were called inactive. Rule as the data show it: active = activity change below about -80%; inconclusive = no clear call, values can overlap the other calls; inactive = above that.

The experiment in a line: Dd2 malaria parasite growth inhibition – SYBR Green fluorescence, single dose replicates, primary screen (AID 1159554). Conditions: P. falciparum Dd2 growth, 72 h, at 10 µM, stronger effect = lower value.
As to `C[C@H]1CN([C@@H](C)CO)C(=O)c2c(c3ccccc3n2C)-c2ccccc2CO[C@H]1CN(C)S(=O)(=O)c1ccc(C#N)cc1`, the activity change was -85.2% (active).
As for `O=C(Cc1ccccc1)N1C[C@@H]2[C@H](c3ccccc31)[C@@H](CO)N2C(=O)C1CC1`, the activity change is -0.357%.
Turning to `CCS(=O)(=O)N1[C@H](CO)[C@@H](c2ccccc2)C12CN(C(=O)c1ccccc1F)C2`, the activity change was -5.45%.
As for `CO[C@H]1CN(C)C(=O)c2ccc(NC(=O)C3CC3)cc2OC[C@H](C)N(C(=O)CN2CCOCC2)C[C@@H]1C`, the activity change is 26.1%.
For `CO[C@@H]1CN(C)C(=O)c2cc(NC(=O)NC3CCCC3)ccc2OC[C@H](C)NC[C@H]1C` the value was 14.4%; for `C[C@H](CO)N1C[C@H](C)[C@@H](CN(C)S(=O)(=O)c2ccc([N+](=O)[O-])cc2)OCc2ccccc2-c2c(n(C)c3ccccc23)C1=O`, -84.4% (active); for `C[C@H]1CCCCO[C@@H](CN(C)Cc2ccc(C(F)(F)F)cc2)[C@@H](C)CN([C@@H](C)CO)C(=O)c2cc(NC(=O)Nc3ccccc3)ccc2O1`, -74.7%.
As to `O=C(C1CCCCC1)N1[C@H](CO)[C@@H](c2ccccc2)C12CN(Cc1cccc(Cl)c1)C2`, the activity change is -90.7% (active).
For `CC(C)(C)[S@@](=O)N1Cc2cc(C(=O)NCc3ccc4c(c3)OCO4)nc(-c3cccc(-c4ccccc4)c3)c2[C@H]1CCO` the value was -48.4%.
For `CCC(=O)N1CCC2(CC1)CN(Cc1ccc(Cl)cc1)[C@@H](CO)c1[nH]c3cc(OC)ccc3c12` the value was -90.6% (active).
With `C[C@@H]1CN([C@H](C)CO)S(=O)(=O)c2ccc(C3=CCCC3)cc2O[C@H]1CN(C)C(=O)Nc1ccc2c(c1)OCO2`, the activity change is -57.4%.
For `O=C(C[C@@H]1CC[C@@H](NS(=O)(=O)c2ccc(F)cc2)[C@@H](CO)O1)NCCc1ccncc1`, the activity change is 23.4%.
For `O=C(c1ccccc1)N1CC(=O)N2[C@@H](CO)[C@H](c3ccc(C#CC4CC4)cc3)[C@@H]2C1` the value was 16.5%; for `COC(=O)N(C)C[C@H]1OCc2ccccc2-c2ccccc2C(=O)N([C@@H](C)CO)C[C@H]1C`, 23.3%.
For `C[C@@H]1CN([C@H](C)CO)C(=O)c2cc(-c3ccccc3)cnc2O[C@H]1CN(C)C(=O)NC1CCCC1` the value was -13%; for `C/C=C/c1ccccc1[C@H]1[C@@H](C#N)N(C(C)=O)[C@@H]1CO`, 7.51%; for `C[C@H](CO)N1C[C@H](C)[C@@H](CN(C)Cc2ccc(Cl)c(Cl)c2)Oc2ccc(NC(=O)Nc3ccc(C(F)(F)F)cc3)cc2CC1=O`, -87.2% (active).
For `C[C@@H]1CN([C@H](C)CO)S(=O)(=O)c2ccc(C#CC3CC3)cc2O[C@H]1CN(C)Cc1ccccc1F`, the activity change is -16.8%.
For `N#C[C@@H]1[C@H](c2ccccc2-c2ccc(F)cc2)[C@@H](CO)N1c1ncc(-c2ccccc2)s1` the value was 27.4%.
On to `CCC(=O)Nc1ccc2c(c1)C(=O)N(C)C[C@H](OC)[C@H](C)CN(Cc1ccccc1F)[C@H](C)CO2`, for which the activity change is -27.5%.
For the compound `COc1ccc(S(=O)(=O)N(C)C[C@H]2Oc3c(NC(=O)CCCCCC(=O)Nc4ccccc4N)cccc3C(=O)N([C@H](C)CO)C[C@H]2C)cc1`, the activity change was -89.5% (active).
Turning to `CCS(=O)(=O)N1CCC2(CC1)CN(Cc1ccc3c(c1)OCO3)[C@H](CO)c1[nH]c3cc(OC)ccc3c12`, the activity change was -89.1% (active).
Take `COc1ccc(-c2ccc([C@@H]3[C@H](CN(C)S(C)(=O)=O)N[C@@H]3CO)cc2)cc1`: the activity change is -61.4%.
For `COc1ccc(NC(=O)N(C)C[C@@H]2Oc3ncc(-c4ccc(C#N)cc4)cc3C(=O)N([C@@H](C)CO)C[C@H]2C)cc1` the value was 34.7%.
For `COc1ccc(S(=O)(=O)N(C)C[C@@H]2Oc3c(NC(=O)NC(C)C)cccc3C(=O)N([C@@H](C)CO)C[C@@H]2C)cc1` the value was -6.46%; for `COc1ccc(S(=O)(=O)N(C)C[C@H]2Oc3c(NC(=O)Nc4cccc5ccccc45)cccc3C(=O)N([C@@H](C)CO)C[C@H]2C)cc1`, -88.1% (active).
Turning to `CC(C)C#Cc1ccc2c(c1)O[C@@H](CN(C)C(=O)C1CC1)[C@H](C)CN([C@H](C)CO)S2(=O)=O`, the activity change was -27.6%.
For the compound `Cc1ccc(S(=O)(=O)N(C)C[C@H]2OCCCC[C@H](C)Oc3ccc(NS(=O)(=O)c4c(C)noc4C)cc3C(=O)N([C@H](C)CO)C[C@@H]2C)cc1`, the activity change is -35.7%.
For `COc1ccc(S(=O)(=O)N2CCCCN3[C@H](CO)[C@@H](c4ccc(C#CC(C)C)cc4)[C@H]3C2)cc1` the value was -38.8%; for `C[C@H](CO)N1C[C@H](C)[C@@H](CN(C)S(C)(=O)=O)OCCCC[C@H](C)Oc2ccc(NC(=O)Nc3cccc4ccccc34)cc2C1=O`, 11.4%; for `CC(=O)N1Cc2cc(C(=O)NCc3cc(F)cc(F)c3)nc(-c3cccc(C4=CCCC4)c3)c2[C@@H]1CCO`, -66.6%.
`COC(=O)C[C@H]1CC[C@H](NC(=O)Nc2ccc(C(F)(F)F)cc2)[C@H](CO)O1`: the activity change is 21.3%.
With `COc1ccc2c3c([nH]c2c1)[C@@H](CO)N(Cc1nccs1)CC31CCN(C(=O)C2CCCC2)CC1`, the activity change was -74.5%.
Turning to `O=C(CC1CC1)N1CC[C@@H]2[C@@H](CO)Nc3ccc(-c4ccccc4)cc3[C@@H]21`, the activity change is 4.83%.
For `CO[C@H]1CN(C)C(=O)c2cc(NS(C)(=O)=O)ccc2OC[C@@H](C)N(Cc2ccccc2)C[C@@H]1C` the value was -41.2%; for `C[C@@H]1CN([C@H](C)CO)C(=O)c2cc(Br)cnc2O[C@@H]1CN(C)Cc1cncnc1`, 25.3%; for `C[C@@H]1CCCCO[C@@H](CN(C)C(=O)Nc2cccc3ccccc23)[C@H](C)CN([C@H](C)CO)C(=O)c2cc(NC(=O)NC3CCCCC3)ccc2O1`, -62.1%.
Regarding `CCCC(=O)Nc1ccc2c(c1)OC[C@@H](C)N(Cc1ccccc1F)C[C@@H](C)[C@H](OC)CN(C)C2=O`, the activity change was -88.8% (active).
Turning to `COCC(=O)Nc1ccc2c(c1)C(=O)N(C)[C@H]1CC[C@@H](CC(=O)NCc3cccc(F)c3)O[C@H]1CO2`, the activity change is -2.71%.
As to `C[C@@H]1CCCCO[C@@H](CN(C)C(=O)Nc2cccc3ccccc23)[C@H](C)CN([C@@H](C)CO)C(=O)c2cc(NS(=O)(=O)c3ccccc3)ccc2O1`, the activity change was -2.21%.
For `C[C@H](CO)N1C[C@H](C)[C@@H](CN(C)C(=O)Nc2ccccc2)Oc2c(NC(=O)CCCCCC(=O)Nc3ccccc3N)cccc2C1=O` the value was -26.6%.
Turning to `CC(C)C(=O)Nc1ccc2c(c1)C(=O)N(C)[C@H]1CC[C@H](CC(=O)NCc3ccc(F)cc3)O[C@H]1CO2`, the activity change was -8.71%.
For `CC(C)NC(=O)N(C)C[C@@H]1OCCCC[C@@H](C)Oc2ccc(NC(=O)Cc3ccccc3)cc2C(=O)N([C@H](C)CO)C[C@H]1C` the value was -13.3%; for `C[C@@H]1CN([C@H](C)CO)S(=O)(=O)c2ccc(C#Cc3ccncc3)cc2O[C@@H]1CN(C)S(=O)(=O)c1ccc(F)cc1`, -83% (active).
For `COc1ccc2c3c(n(C)c2c1)[C@H](CO)N(Cc1ccccc1F)CC31CN(C(=O)C2CCC2)C1` the value was -14.5%; for `COc1ccc(S(=O)(=O)N2CCCCN3[C@@H](CO)[C@@H](c4ccc(C#CCC(C)C)cc4)[C@@H]3C2)cc1`, -87.6% (active).
For `COc1ccc2c3c([nH]c2c1)[C@H](CO)N(Cc1ccccc1Cl)CC31CN(C(=O)C2CC2)C1` the value was -92.3% (active); for `C[C@@H]1CCCCO[C@@H](CN(C)C(=O)Nc2ccc(F)cc2)[C@H](C)CN([C@H](C)CO)C(=O)c2cc(NC(=O)Nc3cccc4ccccc34)ccc2O1`, -24.3%.
On to `CC(C)C#Cc1ccc([C@H]2[C@@H](CO)N3C(=O)CN(C(=O)Cc4ccccc4)C[C@H]23)cc1`, for which the activity change is -68.7%.
`C[C@H](CO)N1C[C@H](C)[C@H](CN(C)C(=O)C2CCCCC2)Oc2ncc(C#CC3CC3)cc2C1=O`: the activity change is -16.5%.
As to `COc1cccc(NC(=O)C[C@@H]2CC[C@@H]3[C@H](COc4ccc(NC(=O)C5CCOCC5)cc4C(=O)N3C)O2)c1`, the activity change was 11.1%.
For the compound `Cc1noc(C)c1S(=O)(=O)N(C)C[C@@H]1OCCCC[C@@H](C)Oc2ccc(NS(=O)(=O)c3ccccc3)cc2C(=O)N([C@H](C)CO)C[C@@H]1C`, the activity change was -10.1%.
For `O=C(c1ccccn1)N1CC(=O)N2[C@H](CO)[C@H](c3ccc(C#CCc4ccccc4)cc3)[C@H]2C1` the value was -46.8%; for `COc1ccc2c3c([nH]c2c1)[C@@H](CO)N(C(=O)c1ccccc1)CC31CCN(Cc2cccnc2)CC1`, -47.6%.
For `C[C@@H]1CN([C@H](C)CO)S(=O)(=O)c2ccc(C#Cc3ccccc3F)cc2O[C@@H]1CN(C)C(=O)c1ccc2c(c1)OCO2` the value was -67%; for `CCS(=O)(=O)Nc1ccc2c(c1)C(=O)N(C)[C@@H]1CC[C@H](CC(=O)N3CCCCC3)O[C@@H]1CO2`, 6.13%.
Take `CNC(=O)C[C@H]1CC[C@H]2[C@H](COc3ccc(NC(=O)c4cccc(F)c4)cc3C(=O)N2C)O1`: the activity change was 1.45% and 0.97%.
For `CCNC(=O)C[C@@H]1C=C[C@@H](NC(=O)C2CCOCC2)[C@@H](CO)O1` the value was 2.77%; for `COc1ccc(S(=O)(=O)N(C)C[C@H]2OCCCC[C@@H](C)Oc3ccc(NS(=O)(=O)c4ccc(C)cc4)cc3C(=O)N([C@@H](C)CO)C[C@@H]2C)cc1`, -36.4%.
For `CO[C@@H]1CN(C)C(=O)c2ccc(NC(=O)Nc3cc(Cl)cc(Cl)c3)cc2OC[C@H](C)NC[C@H]1C` the value was -84.1% (active); for `O=C(N[C@@H]1C=C[C@H](CC(=O)N2CCOCC2)O[C@H]1CO)c1ccccn1`, 34%.
For `CCCN(C)C[C@H]1Oc2cc(C#CCC(C)C)ccc2S(=O)(=O)N([C@H](C)CO)C[C@H]1C` the value was -26.1%; for `CC(C)NC(=O)N[C@H]1C=C[C@H](CC(=O)NCCN2CCCC2)O[C@@H]1CO`, 9.57%.
